Bioassay records from PubChem BioAssay.
HTT aggregate: qHTS Multiplex Assay to Identify Dual Action Probes in a Cell Model of Huntington: Aggregate Formation (GFP); PC12 HttQ103-GFP aggregates, Acumen cytometry, 40 h; Potency, µM (series often up to 46.1 µM), without a hit: at the top dose activity change, negative = inhibition, actives largely listed as inhibitors; actives 1.1% (n = 220,000); AID 1688, 2009; note: potency is the fitted concentration of half-maximal effect; % is set by controls: 0 for no effect and ±100 for the full control effect; nearly all actives have a fitted effect of over 60% in size
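Huntingtin Q103 exon 1–GFP aggregates in induced PC12 cells (100 nM tebufenozide) were quantified by cytometry from lysates, with compounds dosed in titration.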
AT treatment: qHTS Assay for Identifying a Potential Treatment of Ataxia-Telangiectasia | Potency, µM (top dose mostly 57.5 µM), for the others: top-dose activation, actives largely listed as activators | AID 485349, 2010 | actives 0.19% (n = 320,000) | F2112 A-T fibroblasts, KAP-1 phosphorylation AlphaLISA; neocarzinostatin DNA damage 30 min before lysis; note: potency is the fitted concentration of half-maximal effect; % of control where 0% means no effect; nearly all actives have a fitted effect of over 45% in size
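hTERT-immortalized A-T patient fibroblasts (F2112), 500 cells/well in OPTI-MEM, 1% FBS, got compounds for 60 min, then NCS for 30 min at 37C. Lysates were then assayed for phospho-KAP-1 by AlphaLISA (anti-pKAP1 donor, anti-KAP1 acceptor beads), 6 hr at 25C.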
NPSR antag: qHTS Assay for Antagonists of the Neuropeptide S Receptor: cAMP Signal Transduction. actives 1% (n = 220,000). AID 1461, 2008. CHO-NPSR cells, cAMP TR-FRET, antagonist mode. Q6W5P4. Potency, µM (titrated, usually from 38.3 µM), for the others: at the top dose activity change, negative = inhibition, hits mostly inhibitors; note: potency is the fitted concentration of half-maximal effect; % is set by controls: 0 for no effect and ±100 for the full control effect; nearly all actives have a fitted effect of over 50% in size
Target sequence (Q6W5P4 whole entry, looked up): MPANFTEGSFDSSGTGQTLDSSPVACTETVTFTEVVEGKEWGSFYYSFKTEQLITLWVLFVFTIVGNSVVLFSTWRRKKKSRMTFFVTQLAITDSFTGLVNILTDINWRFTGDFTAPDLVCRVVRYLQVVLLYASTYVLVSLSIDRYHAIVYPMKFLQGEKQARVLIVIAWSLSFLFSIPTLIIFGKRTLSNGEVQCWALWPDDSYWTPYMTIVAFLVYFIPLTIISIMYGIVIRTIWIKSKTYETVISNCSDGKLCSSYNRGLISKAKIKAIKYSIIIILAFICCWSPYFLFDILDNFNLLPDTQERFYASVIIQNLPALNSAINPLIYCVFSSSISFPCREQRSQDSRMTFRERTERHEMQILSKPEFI
IDH1 R132H inh: qHTS for Inhibitors of mutant isocitrate dehydrogenase 1 (IDH1): qHTS | Isocitrate dehydrogenase [NADP] cytoplasmic (Homo sapiens), O75874 | IDH1-R132H enzyme, NADPH consumption, diaphorase/resazurin fluorescence | Potency, µM (titrated, usually from 76.6 µM), inactives show at the highest dose activity change, negative = inhibition, usual class: inhibitors | actives 0.093% (n = 390,000) | AID 602179, 2012; note: potency is the fitted concentration of half-maximal effect; % is set by controls: 0 for no effect and ±100 for the full control effect; nearly all actives have a fitted effect of over 65% in size
Target sequence (O75874 whole entry R132H, stated change not applied): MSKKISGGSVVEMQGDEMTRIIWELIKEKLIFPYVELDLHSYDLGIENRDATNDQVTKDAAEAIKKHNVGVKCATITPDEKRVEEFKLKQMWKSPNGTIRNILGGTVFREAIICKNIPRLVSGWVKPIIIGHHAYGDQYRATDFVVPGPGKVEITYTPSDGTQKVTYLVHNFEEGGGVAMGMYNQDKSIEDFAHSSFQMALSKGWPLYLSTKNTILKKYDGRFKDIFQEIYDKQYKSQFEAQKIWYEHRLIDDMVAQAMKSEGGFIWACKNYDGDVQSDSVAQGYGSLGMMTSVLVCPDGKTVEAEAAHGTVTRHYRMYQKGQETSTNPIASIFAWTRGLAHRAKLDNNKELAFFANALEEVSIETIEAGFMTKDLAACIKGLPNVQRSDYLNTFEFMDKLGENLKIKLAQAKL
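IDH1-R132H (0.5 ug/mL dispensed) in pH 7.5 Tris buffer was preincubated 30 min with compound, then given a substrate mix of 0.016 mM NADPH and 2 mM alpha-KG for 80 min at room temperature; remaining NADPH was read by diaphorase/resazurin fluorescence.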
HTT cytoprotect: qHTS Multiplex Assay to Identify Dual Action Probes in a Cell Model of Huntington: Cytoprotection (ATP); PC12 HTT-Q103 induced, cytoprotection, ATP luminescence, 40 h; Potency, µM (highest dose often 56.4 µM), for the others: cytoprotection (ATP increase), most hits filed as activators; actives 0.14% (n = 230,000); note: potency is the fitted concentration of half-maximal effect; % of control where 0% means no effect; nearly all actives have a fitted effect of over 45% in size
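Readout: ATPlite luminescence (ATP level). Model: stable PC12, inducible Htt exon1 Q103-GFP. Inducer: tebufenozide, 100 nM final. Compounds: dose series. No G418 in medium.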
Resorufin autofl: qHTS for Inhibitors of mutant isocitrate dehydrogenase 1 (IDH1): Cherrypicks Autofluorescence Interference. shares compounds with IDH1 R132H inh. Resorufin detection reagent fluorescence interference, cell-free. inhibition of signal, % at 51.2 µM. 750 tested, under 10 active;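 note: 0% = wells with normal resorufin and full inhibition = wells lacking resorufin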
WT IDH1 inh: qHTS for Inhibitors of mutant isocitrate dehydrogenase 1 (IDH1): Cherrypicks in WT IDH1; shares compounds with IDH1 R132H inh; WT IDH1 enzyme, NADPH diaphorase/resazurin fluorescence; Potency, µM (highest dose often 115 µM), for inactives: top-dose activity change, negative = inhibition, actives largely listed as inhibitors; actives 9% (n = 750); AID 623995, 2012;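 note: potency is the fitted concentration of half-maximal effect; 0% = full WT IDH1 enzyme control and full inhibition = no enzyme wells; nearly all actives have a fitted effect of over 55% in size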
mIDH1 confirm: qHTS for Inhibitors of mutant isocitrate dehydrogenase 1 (IDH1): Confirmation of Cherrypicks | shares compounds with IDH1 R132H inh | IDH1 R132H enzyme, NADPH diaphorase/resazurin fluorescence | Potency, µM (highest dose often 76.6 µM), for inactives: at the highest dose activity change, negative = inhibition, hits mostly inhibitors | actives 83% (n = 750) | AID 624002, 2012; note: potency is the fitted concentration of half-maximal effect; nearly all actives have a fitted effect of over 50% in size
An asterisk follows results filed as active; ? = inconclusive; . = no result shown; ! = not active in a repeat; [ ] = dose if it differs, or a comment. Most compounds without a hit are left out; they make up all but 1.1% or so of the library. Calls come from the whole dose curve; as a rule, active = well fitted curve in the direction sought with a large enough effect; inconclusive = small, poorly fitted or top-dose-only effect, or another doubt; inactive = no such curve, though single readings can be large; an effect the other way counts as inactive or inconclusive.

SMILES	HTT aggregate	AT treatment	NPSR antag	IDH1 R132H inh	HTT cytoprotect	others
CC(C)[C@H]1C(=O)N2CCC[C@@H]2[C@]2(O)O[C@@](NC(=O)[C@H]3C=C4c5cccc6[nH]cc(c56)C[C@H]4N(C)C3)(C(C)C)C(=O)N12	.	.	.	.	-14%
N[C@H](Cc1c[nH]c2ccccc12)P(=O)(O)O	.	.	.	.	-8%[10 µM]
CCNC(C)(C)[C@@H](SS)c1ccc(Br)cc1	.	.	.	.	-19%[10 µM]
CCN1C[C@]2(C)CC[C@@H](O)[C@]34[C@@H]5CC6[C@@H](OC)C[C@@](O)([C@H]5[C@@H]6O)[C@@H](C[C@@H]23)[C@H]14	.	.	.	.	-4%[1.9 µM]
C[C@@]12CC[C@H]3[C@@H](CCC4=C(O)C(=O)CC[C@]43C)[C@H]1CCC2=O	.	.	.	.	7%[1.9 µM]
CCC(=NCCc1c[nH]c2ccccc12)c1c(O)n(C)c(=O)n(C)c1=O	7.9µM*	7%	-12%[46.1 µM]	4%	-28%
Clc1cncc(N2CCNCC2)n1	.	.	.	.	0.16µM*!
CCCCn1c(N)c(C(=O)OCCOC)c2nc3ccccc3nc21	-4%[9.22 µM]	7%	-22%	-3%	-5%[10 µM]
O=S(=O)(O)/C(=C\c1ccccc1)c1ccccc1 (tested in a mixture with another compound)	.	.	.	.	-10%[10 µM]
CCC(=NCCc1c[nH]c2ccccc12)c1c(O)n(-c2ccc(C)cc2)c(=O)[nH]c1=O	?	2%	-5%	3%	-23%[10 µM]
O=C1NC(=O)N(c2cccc(Cl)c2)C(=O)/C1=C\c1ccc(Sc2nc3ccccc3[nH]2)o1	-10%	7%	-44%	?	4%[10 µM]
Cc1ccc(/C=C2\C(=O)NC(=S)N(c3ccc(F)cc3)C2=O)s1	3%	3%	22%	0%	-28%
c1ccc(C2(c3ccccc3)CC2C2=NCCN2)cc1 (stereo not given)	4%	.	.	.	-12%
CCOC(=O)C(O)(c1ccc(N(CC)C(=O)OC)cc1)C(F)(F)F (stereo not given)	1.6µM*	0%	-13%[46.1 µM]	10%	-2%[0.074 µM]
Brc1ccc(Oc2ccc(Br)cc2Br)c(Br)c1	.	9%	.	2%	2%
CN(C)[C@@H]1C(=O)C(C(N)=O)=C(O)[C@]2(O)C(=O)C3=C(O)c4c(O)cccc4[C@](C)(O)[C@H]3C[C@@H]12	.	.	.	.	-20%[10 µM]
CC(=NCCc1c[nH]c2ccccc12)c1c(O)n(Cc2ccccc2)c(=O)[nH]c1=O	11%[9.22 µM]	32µM*	-44%	2%	-2%[10 µM]
CCCCCCCCCCCCOCCOCCOCCOCCOCCOCCOCCOCCOCCO	?	.	.	.	-78%
CCOC(=O)c1c(-n2c(C)cc(C=C3C(=O)NC(=S)NC3=O)c2C)sc2c1CCCC2	?	-7%	4µM*	14µM*	-1%[10 µM]	Resorufin autofl=0;WT IDH1 inh=40µM*;mIDH1 confirm=7.1µM*
C[CH2][Hg][S]c1ccccc1C(=O)O	2.5µM*	.	.	-24%	-323%
C[C@@]12Cc3cnc(-c4ccccc4)nc3C[C@@H]1CC[C@@H]1[C@H]3CC[C@@](C)(O)[C@]3(C)CC[C@@H]12	.	.	.	.	-6%[10 µM]
O=C1NC(=O)N(c2ccccc2)C(=O)/C1=C/c1ccc(Sc2ccccc2)o1	-8%	6%	10µM*	-8%	-22%
CC(=O)[O-].CC(=O)[O-].O.O.[Cd+2]	.	.	.	.	-69%
COc1cc(/C=C/[N+](=O)[O-])ccc1O	25µM*	16%	?	-4%	.
C[C@@H](Cc1ccc2c(c1)OC(C(=O)O)(C(=O)O)O2)NC[C@H](O)c1cccc(Cl)c1	.	.	.	.	-5%[1.9 µM]
SMILES	HTT aggregate	AT treatment	NPSR antag	IDH1 R132H inh	HTT cytoprotect	others
c1ccc2c(CN3CCN(C4CCCCC4)CC3)c[nH]c2c1	-30%	.	13%[46.1 µM]	6%	-37%
c1ccc2c(CN3CCCCCCC3)c[nH]c2c1	13µM*	-7%	0%[46.1 µM]	-4%	-85%
c1ccc2c(c1)OC[C@@H](C1=NCCN1)O2	.	.	.	.	5µM*!
Oc1c(Br)cc(Br)cc1Oc1ccc(Br)cc1Br	13µM*	?	-37%	.	.
Cc1occc1C(=O)Nc1nnc(C(F)(F)F)s1	35µM*	.	6%[46.1 µM]	13%	-1%
Cc1ccc(Cn2cccc(C(=O)Nc3ccc(C)c(Cl)c3)c2=O)cc1	.	.	.	2%	.
Cc1ccc(N2C(=O)NC(=O)/C(=C\c3cc(C)n(-c4sc5c(c4C#N)CCCC5)c3C)C2=O)cc1	11%	11%	-11%	?	2%[10 µM]
CCC(=NCc1ccc2c(c1)OCO2)c1c(O)n(C)c(=O)n(C)c1=O	20µM*	8%	-12%[46.1 µM]	13%	-25%[0.074 µM]
Nc1c(C(=O)NCc2ccco2)c2nc3ccccc3nc2n1Cc1ccc(F)cc1	?	?	10µM*	-7%	-14%[10 µM]
Oc1ccc2c3c1O[C@@H]1c4[nH]c5c(c4C[C@@]4(O)[C@@H](C2)N(CC2CC2)CC[C@]314)C[C@]1(O)[C@@H]2Cc3ccc(O)c4c3[C@@]1(CCN2CC1CC1)[C@H]5O4	.	.	.	.	-12%[1.9 µM]
N#CC(C#N)=NNc1ccc(-n2ccc(C(F)(F)F)n2)cc1	?	-20%	2.5µM*	33µM*	-53%[10 µM]	Resorufin autofl=3;WT IDH1 inh=79µM*;mIDH1 confirm=25µM*
C#CCN[C@@H](C)Cc1ccccc1	.	.	.	.	25%[1.9 µM]
CCC(=NCCOc1ccc(Cl)cc1)c1c(O)n(C)c(=O)n(C)c1=O	11µM*	5%	-6%[46.1 µM]	3%	-23%
Cc1ccc(/C=C2\C(=O)NC(=S)N(c3ccccc3F)C2=O)s1	0%	-12%	5µM*	-9%	-11%[10 µM]
c1ccc2c(CNC3CCCCC3)c[nH]c2c1	11µM*	.	-7%[46.1 µM]	1%	-122%
Cc1ccc(NC(=O)Nc2cc3c(cc2N2CCCCC2)n(C)c(=O)n3C)cc1Cl	.	.	.	28µM*	.
